44 compounds from PubChem BioAssay (NCATS) can be followed below.

The structures appear in SMILES notation. Inconclusive results are not listed. Where a call stands in place of a potency, no number is given. A number with no mark means an inactive call. The source made the active and inactive calls. Calls follow the shape of the dose curve; as a rule, active = well fitted curve in the direction sought with a large enough effect; inconclusive = small, poorly fitted or top-dose-only effect, or another doubt; inactive = no such curve, though single readings can be large; an effect the other way counts as inactive or inconclusive.

Assay [1] in a line: Confirmatory screen GU Rhodamine qHTS for Zika virus inhibitors qHTS (AID 1347157). Also: nearly all actives have a fitted effect of over 70% in size. Also: potency is read from the fitted curve at half-maximal effect. An excerpt: Avindra Nath, Ph.D., National Institute of Neurological Disorders and Stroke (NINDS), Bethesda, MD
Radhakrishnan Padmanabhan, Ph.D., Georgetown University (GU), Washington D.C.
Zika Virus causes congenital defects, including microcephaly and is associated with Guillain-Barre syndrome, eningoencephalitis and myelitis in infected adult. […] Using a target-based approach, we hope to establish a screening paradigm to uncover novel, cell-active NS2B-NS3 protease (Zika Virus) specific inhibitors from NCATS' collection of small molecules using qHTS.
Four assay panel was created to identify potential Zika Virus inhibitors. Namely, (1) GU unlinked NS2B-NS3 AMC tagged protease qHTS, (2) GU unlinked NS2B-NS3 Rhodamine tagged protease qHTS, (3) NINDS linked NS2B-NS3 AMC tagged protease qHTS, (4) NINDS linked NS2B-NS3 Rhodamine tagged protease qHTS. Active compounds were re-acquired and re-screened to confirm inhibition. Inhibitors were further screened against various confirmatory and counterscreens in dose response format.
Early Translation Branch (ETB)
National Center for Advancing Translational Sciences (NCATS), Rockville, MD
National Institute of Health (NIH), Bethesda, Maryland
Padmanabhan lab provided the NS2B hydrophilic domain and NS3 protease domain in a noncovalent complex used for the unlinked assay. Control compound aprotinin is obtained from Thermo Scientific (#78432; Waltham, Massachusetts). […]
Briefly, 3 microL of enzyme (25 nM final concentration), in assay buffer (10 mM Tris-HCl pH 8.0 with 0.01% Tween 20) were dispensed into a 1,536-well solid-bottom black plate (Greiner Bio One, Monroe, NC). […] Plates were then immediately read on a ViewLux High-throughput CCD imager (PerkinElmer, Waltham, MA) equipped with FITC fluorescence optics (480(20) nm excitation, 540(25) nm emission), then incubated (room temperature, protected from light) for 15 minutes (~15% conversion). The change in fluorescence intensity over the 15-minute reaction period was normalized against no-inhibitor and no-enzyme controls and the resulting percent inhibition data were fitted to a 4-parameter Hill equation. […]
For orientation: In qHTS, concentration-response curves come from the screen itself.

Assay [2] deals with Zika virus NS2B-NS3 protease (unlinked complex). Description: Primary screen GU Rhodamine qHTS for Zika virus inhibitors: Unlinked NS2B-NS3 protease assay (AID 1347159). Also: nearly all actives have a fitted effect of over 60% in size. In a few lines: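 Percent inhibition came from the 15-min rise in Rhodamine110 fluorescence (1.5 microM substrate, ~15% conversion), normalized to no-inhibitor and no-enzyme wells and Hill-fitted. Unlinked protease, 25 nM, pH 8.0 Tris buffer; compounds up to 114 microM, 15-min preincubation.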

The test system of assay [3] is Zika virus NS2B-NS3 protease (linked construct). Description: Primary screen NINDS Rhodamine qHTS for Zika virus inhibitors (AID 1347160). Also: nearly all actives have a fitted effect of over 55% in size. In a few lines: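 Rhodamine110-peptide cleavage (1.5 µM substrate) by 25 nM linked NS2B-NS3 enzyme at pH 8.0 (Tris, Tween 20), after 15 min RT preincubation with compounds; 15-min fluorescence change normalized to controls and Hill-fitted.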

The test system is the same in assay [4]. Description: 384 well plate NINDS Rhodamine confirmatory qHTS for Zika virus inhibitors (AID 1347164). Also: potency is read from the fitted curve at half-maximal effect; nearly all actives have a fitted effect of over 65% in size. The note with it: rhodamine-110 peptide substrate fluorescence. In a few lines: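 Linked NS2B-NS3 protease (final 5, 30 or 60 nM) preincubated ~15 minutes with compounds, then 10 microM Ac-LKRR-Rhodamine 110 added. Fluorescence (485/538 nm) read after 25 minutes at room temperature, normalized to no-enzyme and no-inhibitor controls.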

Assay [5] relates to Zika virus NS2B-NS3 protease. In words: Primary screen GU AMC qHTS for Zika virus inhibitors (AID 1347154). Also: nearly all actives have a fitted effect of over 70% in size. Also: potency is read from the fitted curve at half-maximal effect. In outline: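 Unlinked Zika NS2B hydrophilic domain–NS3 protease complex at 25 nM in 10 mM Tris-HCl pH 8.0, 0.01% Tween 20, with an AMC peptide substrate. Fluorescence change (340/450 nm) over 15 min at room temperature, normalized to controls, fitted to 4-parameter Hill.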

The nature of assay [6]: Confirmatory screen NINDS Rhodamine qHTS for Zika virus inhibitors (AID 1347161). Also: nearly all actives have a fitted effect of over 60% in size. Also: potency is read from the fitted curve at half-maximal effect.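 As to activity change, negative = inhibition: purified Zika NS2B-NS3 protease with linked NS2B cofactor domain and Rhodamine110 peptide substrate; series mostly up to about 110 µM.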 In a few lines:
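Kinetic fluorescence (Ex 480 nm, Em 540 nm) over 15 min with 1.5 microM Rhodamine110 peptide and 25 nM linked protease.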

The test system of assay [7] is Zika virus NS2B-NS3 protease (linked). Description: 384 well plate NINDS AMC confirmatory qHTS for Zika virus inhibitors (AID 1347163). Also: potency is read from the fitted curve at half-maximal effect; nearly all actives have a fitted effect of over 50% in size. In a few lines: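 Enzyme (5, 30 or 60 nM final) first met test compounds for ~15 min. The AMC-tagged peptide Ac-VKTGKR-AMC followed at 30 microM. Fluorescence was then recorded at 25 min and scaled against no-enzyme and no-inhibitor wells.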

Assay [8] can be described thus: Tertiary RLuc qRT-PCR qHTS assay for Zika virus inhibitors (AID 1347169). Also: top concentration of the series differs between compounds; nearly all actives have a fitted effect of over 55% in size. In a few lines: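 Vero cells (1,000/well) infected with recombinant ZIKV-RLuc (Cambodian) at MOI 1-2 after compound addition, 48-72 hrs at 37 degrees C. Live-cell Renilla luciferase substrate added; luminescence read after 1-1.5 hrs.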
In general terms: In qPCR the cycle at which signal appears reflects the starting amount.

For the compound `CC(C)=CCOc1ccc(/C=C/C(=O)c2ccc(OCC=C(C)C)cc2OCC(=O)O)cc1`, the Potency in assay [1] was 5.62 µM (active).

`O=C(CCCN1CC=C(n2c(=O)[nH]c3ccccc32)CC1)c1ccc(F)cc1`: the result in assay [2] and in assay [3] was inactive.

For the compound `CCc1oc2ccccc2c1C(=O)c1cc(Br)c(O)c(Br)c1`, in assay [4], the Potency is 28.2 µM (active).

As for `C=C1c2cccc(O)c2C(O)=C2C(=O)[C@]3(O)C(O)=C(C(N)=O)C(=O)[C@@H](N(C)C)[C@@H]3[C@@H](O)[C@H]12`, the Potency in assay [4] was 251 µM (active).

For `CC[C@]12CCCN3CCc4c(n(c5ccccc45)C(=O)C1)[C@@H]32`, in assay [5], the Potency entry was “inactive”. Moreover, the compound was classed as inactive in assay [2] and in assay [3].

Consider `CC(=O)Nc1ccc(CC(=O)O)cc1`, for which the Potency entry in assay [5] was “inactive”.

Regarding `CCCCCCCCCCCCCCCCO`, the Potency entry in assay [5] is “inactive”.

As for `N[C@H](C(=O)O)[C@@H](O)c1ccc(O)c(O)c1`, the Potency in assay [5] was 12.8 µM (active).

`O=C1C(=O)c2ccccc2C(O)=C1C1CCC(c2ccc(Cl)cc2)CC1` (centres undefined): the Potency entry in assay [5] is “inactive”.

In the case of `Oc1c(Cl)cc(Cl)c(Cl)c1Cc1c(O)c(Cl)cc(Cl)c1Cl`, the Potency in assay [5] was 7.94 µM (active); in assay [1] it was 15.8 µM (active); in assay [6] it was 3.55 µM (active); in assay [7], 35.5 µM (active); in assay [4], 14.1 µM (active).

As to `O=C(NCCc1c[nH]c2ccccc12)c1cccnc1`, the Potency result in assay [5] was “inactive”.

As to `CN(C)CCC[C@@]1(c2ccc(F)cc2)OCc2cc(C#N)ccc21`, the Potency entry in assay [5] is “inactive”.

For `CC(C)[N+](C)(C)CC(O)COc1cccc2ccccc12` (centres undefined), the Potency result in assay [5] is “inactive”.

Turning to `Nc1nc(N)c(-c2ccccc2)s1`, in assay [5], the Potency result was “inactive”.

Turning to `C[N+]12CCC(CC1)C(OC(=O)C(O)(c1ccccc1)c1ccccc1)C2` (centres undefined), the Potency entry in assay [5] was “inactive”.

As to `Nc1ccc(S(=O)(=O)Nc2cnc3ccccc3n2)cc1`, the Potency result in assay [5] is “inactive”.

For `CCCN(CCc1cccs1)[C@H]1CCc2c(O)cccc2C1`, the Potency result in assay [5] is “inactive”.

For `CC1=C(C(=O)O)N2C(=O)[C@@H](NC(=O)[C@H](N)c3ccccc3)[C@H]2SC1`, the Potency entry in assay [5] was “inactive”.

With `CCOC(=O)c1ccc(N)cc1`, the Potency result in assay [5] was “inactive”.

`Cc1ccc(-c2ncc(Cl)cc2-c2ccc(S(C)(=O)=O)cc2)cn1`: the Potency result in assay [5] is “inactive”.

As to `COc1ccc(CCN(C)CCCN2CCc3cc(OC)c(OC)cc3CC2=O)cc1OC`, the Potency result in assay [5] is “inactive”.

Regarding `O=C(NC1CCN(CCc2c[nH]c3ccccc23)CC1)c1ccccc1`, the Potency entry in assay [5] was “inactive”.

On to `CN(C)CCOC(c1ccc(Cl)cc1)c1ccccn1` (centres undefined), for which the Potency entry in assay [5] is “inactive”.

Take `O=C1C(CCS(=O)c2ccccc2)C(=O)N(c2ccccc2)N1c1ccccc1` (centres undefined): the Potency result in assay [5] is “inactive”.

With `CCNC(=O)NCc1cccc(Cl)c1`, in assay [5], the Potency entry is “inactive”.

Take `O=C(O)CCC(=O)Nc1ccc(S(=O)(=O)Nc2nccs2)cc1`: the Potency entry in assay [5] was “inactive”.

`O=C(O)C(Cc1cc(I)c(O)c(I)c1)c1ccccc1` (centres undefined): in assay [5], the Potency result was “inactive”. Moreover, the figures for the Potency in assay [6] and in assay [4] were 50.1 µM (active) and 112 µM (active), respectively. In addition, the activity change, negative = inhibition in assay [8] is -2.94% [at 1.74 µM].

In the case of `CC(=O)O[C@H]1C[C@@H]2CC[C@@H]3[C@H](CC[C@@]4(C)[C@H]3C[C@H]([N+]3(C)CCCCC3)[C@@H]4OC(C)=O)[C@@]2(C)C[C@@H]1N1CCCCC1`, the Potency entry in assay [5] is “inactive”.

As to `FC1(F)C(F)(F)C(F)(F)C2(F)C(F)(F)C(F)(F)C(F)(F)C(F)(F)C2(F)C1(F)F` (centres undefined), the Potency entry in assay [5] is “inactive”.

As to `C=C[C@H]1CN2CC[C@H]1C[C@H]2[C@H](O)c1ccnc2ccc(OC)cc12`, the Potency result in assay [5], in assay [1], in assay [6] and in assay [8] was “inactive” in each case. Also, the call in assay [2] was inactive.

On to `COc1cc(O)c(C(=O)c2ccccc2)cc1S(=O)(=O)O`, for which the Potency entry in assay [5] is “inactive”.

For the compound `OC(C#CCN1CCCC1)(c1ccccc1)c1ccccc1`, in assay [5], the Potency result is “inactive”.

Regarding `Cc1nc(-c2ccc(Cl)cc2)oc1COC(C)(C)C(=O)O`, the Potency entry in assay [5] is “inactive”.

For the compound `Cc1cccc(C)c1NC(=O)CN1CCCC1`, in assay [5], the Potency result is “inactive”.

In the case of `CN1CCC(OC(c2ccccc2)c2ccccc2)CC1`, the Potency entry in assay [5] was “inactive”.

Regarding `CC(=O)Nc1ncc([N+](=O)[O-])s1`, the Potency entry in assay [5] is “inactive”.

Regarding `CC(O)Cn1cnc2c1c(=O)n(C)c(=O)n2C` (centres undefined), the Potency entry in assay [5] was “inactive”.

For `CC(=O)Nc1ccc(S(=O)(=O)Nc2ccc([N+](=O)[O-])cc2)cc1`, in assay [5], the Potency entry is “inactive”.

For the compound `O=C1[C@H](CC[C@H](O)c2ccc(F)cc2)[C@@H](c2ccc(O)cc2)N1c1ccc(F)cc1`, the Potency entry in assay [5] is “inactive”. For the same compound, the call in assay [3] was inactive.

In the case of `CC1(C)OC[C@@H]2O[C@@]3(C(=O)O)OC(C)(C)O[C@H]3[C@@H]2O1`, in assay [5], the Potency entry was “inactive”.

For the compound `CCCCCCCCCCCCCCCC(=O)O`, the Potency result in assay [5] was “inactive”.

Turning to `CNCCc1ccccn1`, the Potency result in assay [5] is “inactive”.

Regarding `CCCc1ncc(C[n+]2ccccc2C)c(N)n1`, the Potency result in assay [5] is “inactive”.

On to `CC(C)[C@@H]1CC[C@@H](C)CC1=O`, for which, in assay [5], the Potency entry is “inactive”.
